Screening results from PubChem BioAssay.
MazEF act: activators of E. coli MazEF toxin-antitoxin RNase, primary screen, biochemical, fluorescence, uHTS | Endoribonuclease toxin MazF (Escherichia coli (strain K12)), P0AE70 | FAM/BHQ RNA-DNA oligo cleavage fluorescence, 5 h | activation, % at 20 µM | 0.32% of 350,000 active | AID 504720, 2011; in the data active = activation above about 50%
Target sequence (P0AE70 whole entry, looked up): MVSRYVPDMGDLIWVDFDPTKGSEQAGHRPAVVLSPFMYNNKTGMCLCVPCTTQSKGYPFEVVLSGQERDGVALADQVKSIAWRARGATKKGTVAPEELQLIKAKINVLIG
GDH-TPI counter: GDH-TPI coupling enzyme inhibitors, primary screen, artefact control for M. tuberculosis FBA inhibitor project, biochemical, absorbance, full deck; GDH-TPI coupled enzyme counterscreen, NADH absorbance; inhibition, % at 4.8 µM; 1.2% of 360,000 active;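 note: 0% = DMSO wells and 100% = wells lacking the enzyme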
CCHFV vOTU inh: CCHFV vOTU protease inhibitors, primary screen, biochemical, Pep-AMC substrate, fluorescence. Crimean-Congo hemorrhagic fever virus L polyprotein viral ovarian tumor (vOTU) protease …. inhibition, % at 11.5 µM. 0.55% of 370,000 active. AID 651958, 2012; note: 0% = vehicle wells with enzyme and 100% = no enzyme wells
Mtb FBA inh: Mtb FBA enzyme inhibitors, primary screen, biochemical, fluorescence, strain H37Rv; purified M. tuberculosis FBA, fluorescence read-out; inhibition, % at 1 µM; 2.3% of 360,000 active; in the data active = inhibition above about 27%;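 note: 0% = vehicle and 100% = reference inhibitor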
Target sequence (P9WQA3 whole entry, looked up): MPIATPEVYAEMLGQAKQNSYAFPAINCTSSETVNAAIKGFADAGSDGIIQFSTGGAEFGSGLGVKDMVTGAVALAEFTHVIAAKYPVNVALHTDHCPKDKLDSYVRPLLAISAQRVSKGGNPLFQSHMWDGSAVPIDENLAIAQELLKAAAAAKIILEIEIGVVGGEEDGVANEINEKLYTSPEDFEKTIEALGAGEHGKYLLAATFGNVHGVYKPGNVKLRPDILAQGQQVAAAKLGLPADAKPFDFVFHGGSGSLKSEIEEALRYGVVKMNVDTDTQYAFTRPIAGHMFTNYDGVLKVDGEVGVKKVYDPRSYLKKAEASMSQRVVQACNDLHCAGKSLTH
Mtb betalactam: beta-lactam sensitization of Mtb H37Rv, H37Rv; inhibition, % at 25 µM; 0.27% of 330,000 active; AID 434955, 2010; M. tuberculosis H37Rv growth with meropenem, percent inhibition; call rule not given here;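 note: growth measured after seven days incubation then overnight dye step; 0% = bacteria only wells and 100% = bacteria with antibiotic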
The depositor's hits bear a star; u = inconclusive; x = not tested or not shown; + = active, no number. Shown are actives, neighbours in structure and some others; about 4% of the full set was active somewhere. Cut-off read from the data, not from the text of the source, unless noted: active = inhibition above about 30%; inactive = the rest.

SMILES | MazEF act | GDH-TPI counter | CCHFV vOTU inh | Mtb FBA inh | Mtb betalactam
O=C(CC1CCCC1)N[C@H](C(=O)N1CCC[C@H]1C(=O)NC1CCCC1)c1ccccc1 | x | x | -6.9 | x | x
N=C(N)c1ccc(/C=C/c2ccc(C(=N)N)cc2O)cc1 | 59.6* | 12.4 | -12.3 | 5.5 | 34.6
CCCCn1c(-c2cccc(F)c2)nc2c1c(=O)[nH]c(=O)n2CC(C)C | 2.2 | -4.4 | 9.5 | 0.4 | 9.2
Cn1c(=O)c2[nH]c(SCC(=O)N3CCN(c4cccc(C(F)(F)F)c4)CC3)nc2n(C)c1=O | x | x | -9.2 | x | x
CCOC(=O)c1ccc2nc(NC(=O)c3ccco3)sc2c1 | 0.5 | 36.5* | -3.3 | 21.9 | 51.0
Cc1csc(NC(=O)CSCC(=O)O)c1-c1nc2ccccc2s1 | 2.0 | 34.6* | -0.5 | -0.1 | 43.1
COc1cc2ccccc2cc1C(=O)N/N=C/c1cccs1 | -10.6 | 34.8* | 19.3 | 3.7 | x
CCOC(=O)c1cnc(SCC(=O)N2CCc3ccccc32)nc1N | 67.8* | 1.7 | 7.0 | -1.0 | -0.2
CCCCNC(=O)c1c(N)n(CCCOC)c2nc3ccccc3nc12 | -6.0 | -0.6 | -58.7 | 115.2* | 78.0
CC(C)(OC1OC(CO)C(O)C(O)C1O)[C@H]1Oc2ccc3ccc(=O)oc3c2[C@H]1O (some centres undefined) | 2.3 | 28.1 | -31.8 | 117.3* | -13.1
Cc1ccc(S(=O)(=O)Oc2ccc(C)cc2/C=N/N=C2\NC(=O)C(C)S2)cc1 (centres undefined) | 2.6 | 38.1* | 14.3 | -1.4 | -6.4
O=C(O)c1cc2ccc3ccccc3c2oc1=O | 4.1 | 10.2 | -123.7 | 196.2* | 86.4
O=C1C(C=Nc2ccccc2O)=C(O)c2ccccc21 | 15.5 | 6.4 | 0.4 | -12.7 | 93.8
Cc1nn(-c2ccccc2)c2sc(C(=O)N3CCN(Cc4ccc(F)cc4)CC3)cc12 | x | x | 3.9 | x | x
COC(=O)c1ccc2c(C)c(C3(O)CCCCC3)[nH]c2c1 | 7.5 | 16.8 | -215.0 | + | -1.3
COc1ccc(/C=N/NC(=O)c2[nH]c3ccc(Br)cc3c2-c2ccccc2)c(C(=O)O)c1OC | 3.8 | 38.8* | 4.0 | 6.7 | 66.5
O=C(NC1CCCCN(Cc2ccc(Cl)cc2)C1=O)c1cccc(F)c1 (centres undefined) | x | x | 12.4 | x | x
O=C(/C=C/c1ccccc1)CCN1CCOCC1 | -9.2 | 17.2 | -13.3 | 0.7 | x
COc1ccc(S[C@]2(C(=O)N3CCOCC3)CC(=O)N(c3ccccc3)[C@@H]2c2ccc(OC)cc2)cc1 | x | x | -2.1 | x | x
CCOC(=O)c1cc2c(ccc3ccccc32)oc1=O | -1.8 | 6.7 | -342.5 | + | 59.2
COc1cc(C(=O)Oc2cc(N)n(S(=O)(=O)c3ccc(F)cc3)n2)cc(OC)c1OC | 245.3* | 2.3 | 1.1 | -1.1 | 7.4
COC(=O)[C@]12C[C@H](CC(=O)N3CCOCC3)C(=O)N(Cc3ccco3)C1=C[C@H](C1CCCC1)O[C@@H]2C | x | x | -8.7 | x | x
COC(=O)[C@]12C[C@H](CC(=O)NCCCN3CCCC3=O)C(=O)N(Cc3ccc4c(c3)OCO4)C1=C[C@H](COCc1ccccc1)O[C@@H]2C | x | x | 5.6 | x | x
COc1cc(-c2nnc(SCC(=O)NN=Cc3c[nH]c4ccccc34)n2-c2ccccc2)cc(OC)c1OC | x | x | 12.1 | x | x
COc1ccc(NC(=O)/C(=C/c2cccs2)NC(=O)c2ccco2)cc1 | 6.2 | 44.8* | 9.7 | 3.5 | -9.8
SMILES | MazEF act | GDH-TPI counter | CCHFV vOTU inh | Mtb FBA inh | Mtb betalactam
O=C(N/N=C/c1ccc(Br)o1)c1ccc2c(c1)OCCO2 | -0.7 | 41.4* | 17.6 | 0.7 | 15.7
Nc1ccccc1-c1n[nH]c(=S)s1 | -5.9 | 10.7 | x | 61.0* | x
FC(F)(F)c1cc(Cl)c2nc(-c3ccccc3)c(Cc3cccc(Cl)c3)n2c1 | x | x | 30.7* | x | x
CCn1c(/C=C/c2ccccc2)nc2ccccc2c1=O | -1.2 | 25.1 | 6.9 | -1.0 | 0.6
CCOCCCn1c(=N)c(C(N)=S)cc2c(=O)n3cccc(C)c3nc21 | -3.8 | 4.9 | -36.9 | 76.9* | -0.7
CCOC(=O)c1c(C)oc2ccc(OCC(N)=O)cc12 | 1.2 | 3.3 | 9.9 | -0.7 | -4.0
c1ccc(-c2ccc3ccccc3n2)cc1 | 8.4 | 6.9 | 11.5 | -0.3 | 8.2
Cc1ccc(NC(=O)C2CCN(c3ncccn3)CC2)cc1C | x | x | -6.9 | x | x
Cc1ccsc1C=Nn1c(-c2n[nH]c3c2CCC3)n[nH]c1=S | x | x | 11.5 | x | x
O=C(Cc1ccccc1)c1ccc(O)cc1O | -6.3 | 38.1* | 0.2 | 2.8 | x
Cc1cc(O)ccc1NS(=O)(=O)c1ccc2c3c(cccc13)C(=O)N2 | 2.8 | 7.0 | 2.2 | 2.4 | -1.6
COc1ccc(/C=C(/NC(=O)c2ccccc2)C(=O)N/N=C/c2cccs2)cc1OC | 8.1 | 69.3* | -2.3 | -2.0 | -10.0
COc1ccc(-c2[nH]c(-c3ccc4c(c3)OCO4)nc2-c2ccccc2)cc1 | 20.6 | 9.4 | -14.4 | 80.3* | 40.5
CCCC(=O)Nc1nnc(SCC(=O)Nc2ccc3c(c2)OCO3)s1 | -0.5 | 4.3 | -7.6 | 1.2 | -3.5
COC(=O)c1cn(C(=O)c2cc(Cl)ccc2Cl)c2ccccc12 | -1.1 | 7.1 | -5.2 | 0.8 | -3.7
C[C@@H]1O[C@@H](n2c3ccc(Cl)cc3c3ccc4c5cc(Cl)ccc5[nH]c4c32)[C@H](O)[C@H](O)[C@H]1O | x | x | 15.4 | x | x
O=C(CSc1nnc(-c2ccccc2)n1-c1ccc(Cl)cc1)Nc1cccc2ccccc12 | x | x | 5.2 | x | x
COc1ccc([N+](=O)[O-])cc1/C=N/NC(=O)/C(=C\c1cccs1)NC(=O)c1ccccc1 | -2.7 | 43.4* | -6.0 | -1.6 | -2.5
O=C(NCCN1CCC(Cc2ccccc2)CC1)C1CCCN(S(=O)(=O)c2ccc(Cl)s2)C1 (centres undefined) | x | x | 10.1 | x | x
Cc1cc(/C=C(\C#N)C(=O)OCC(=O)Nc2ccc(OC(F)F)cc2)c(C)n1CC(C)C | -0.2 | 30.9* | 18.9 | 0.1 | 1.1
CNc1cnc(-c2cccc(C(=O)N3CCOCC3)c2)cn1 | x | 15.0 | -69.9 | 134.8* | x
COc1cc2ccccc2cc1C(=O)N1CCN(C(C)=O)CC1 | 1.7 | 6.1 | 3.2 | 1.4 | -6.5
Cc1cc(=O)oc2c(C)c(OCC(=O)NC3CC(C)(C)NC(C)(C)C3)ccc12 | 9.1 | 10.4 | 12.6 | 18.0 | 4.9
O=[N+]([O-])c1cccc(/C=C/c2nc(C=Nc3ccccc3)c(O)o2)c1 | 133.1* | 5.5 | 14.3 | 0.7 | -5.2
COC(=O)Cc1c(C)c2cc(Cl)c(OC(=O)c3ccco3)cc2oc1=O | 1.5 | 1.9 | -200.2 | + | 18.6
CCOC(=O)c1c(N)n(Cc2ccc(OC)cc2)c2nc3ccccc3nc12 | x | x | -168.3 | x | x
CCOC(=O)c1c(C)[nH]c(C(=O)COC(=O)c2oc3ccc(OC)cc3c2C)c1C | 22.7 | -0.6 | -4.4 | 6.7 | 3.2
